IDE exosite FP = insulin-degrading enzyme (human) exo-site inhibition | P14735 | purified IDE, FL-6b probe fluorescence polarization; hits give low values | z-score at 20 µM | hit rate 6.3% among 17,000;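 active = z-score of -3 or lower, meaning strong loss of probe binding signal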;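 note: His-tagged human IDE residues 42-1019 made in E. coli with 30 nM FL-6b probe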
Target sequence (P14735 42-1019 limits assumed): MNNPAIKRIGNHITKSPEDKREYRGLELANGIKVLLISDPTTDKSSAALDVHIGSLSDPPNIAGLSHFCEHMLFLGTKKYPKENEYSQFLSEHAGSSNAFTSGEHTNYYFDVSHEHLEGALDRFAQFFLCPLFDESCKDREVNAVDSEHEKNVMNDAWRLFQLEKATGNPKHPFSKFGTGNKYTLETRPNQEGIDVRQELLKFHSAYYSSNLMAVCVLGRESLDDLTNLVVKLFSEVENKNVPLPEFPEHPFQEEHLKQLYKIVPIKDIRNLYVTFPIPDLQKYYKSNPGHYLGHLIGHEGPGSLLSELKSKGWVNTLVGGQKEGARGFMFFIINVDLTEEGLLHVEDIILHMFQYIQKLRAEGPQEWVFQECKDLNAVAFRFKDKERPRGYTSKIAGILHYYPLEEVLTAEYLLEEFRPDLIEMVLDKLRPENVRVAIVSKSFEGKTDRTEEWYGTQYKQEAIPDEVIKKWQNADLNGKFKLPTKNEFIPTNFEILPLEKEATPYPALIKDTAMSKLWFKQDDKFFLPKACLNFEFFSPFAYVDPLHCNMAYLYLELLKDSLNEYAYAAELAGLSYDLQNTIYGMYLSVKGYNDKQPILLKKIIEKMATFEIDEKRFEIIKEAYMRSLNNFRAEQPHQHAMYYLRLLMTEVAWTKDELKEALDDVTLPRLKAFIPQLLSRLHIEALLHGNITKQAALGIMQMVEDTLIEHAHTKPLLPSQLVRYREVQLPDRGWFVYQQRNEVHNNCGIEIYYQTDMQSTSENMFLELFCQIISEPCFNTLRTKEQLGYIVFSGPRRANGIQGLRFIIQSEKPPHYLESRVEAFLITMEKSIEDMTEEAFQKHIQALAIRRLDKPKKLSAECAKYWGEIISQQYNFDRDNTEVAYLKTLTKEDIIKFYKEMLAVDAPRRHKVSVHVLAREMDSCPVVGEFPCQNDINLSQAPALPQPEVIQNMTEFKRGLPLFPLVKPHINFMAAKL
* marks the source's active call; other numbers are inactive results; ! = repeats disagree. Shown is part of a subset that was picked to be rich in hits.

SMILES	IDE exosite FP
O=C([C@H]1[C@H](CO)[C@H]2Cn3c(cccc3=O)[C@H]2N1C(=O)C1CCCCC1)N1CCOCC1	1.8
CO[C@@H]1CN(C)C(=O)c2ccc(NC(=O)c3cccc(F)c3)cc2OC[C@@H](C)NC[C@@H]1C	0.98
N#C[C@@H]1[C@H](c2ccc(C3=CCCCC3)cc2)[C@@H](CO)N1C(=O)CN1CCOCC1	-1.2
O=C(NC1CCCCC1)N1CC(=O)N2[C@H](CO)[C@H](c3ccc(/C=C/c4ccccc4)cc3)[C@H]2C1	-6.7*
COCC#Cc1ccc([C@H]2[C@@H](CO)N3CCCCN(C(=O)CN(C)C)C[C@H]23)cc1	1.1
CC(=O)NC[C@H]1[C@H](c2ccccc2)[C@H](CO)N1C(=O)Cc1ccncc1	0.27
N#C[C@@H]1[C@H](c2ccccc2)[C@@H](CO)N1C(=O)CN1CCOCC1	1.6
CS(=O)(=O)N1[C@H](CO)[C@H](c2ccccc2-c2ccccc2F)[C@@H]1C#N	-0.19
CN(C)CC#Cc1ccc([C@H]2[C@H]3CN(C(=O)c4ccccc4)CC(=O)N3[C@H]2CO)cc1	1.7
Cc1cccc(-c2ccc(C3[C@@H]4CN(Cc5ccccc5)C[C@H]3N4)cc2)c1 (stereo partly specified)	-5.1*
COCC#Cc1ccc([C@H]2[C@@H](CO)N3CCCCN(C(=O)COC)C[C@H]23)cc1	2.6
C/C=C/c1ccc([C@H]2[C@@H](CO)N3C(=O)CN(C(=O)NC4CCCCC4)C[C@@H]23)cc1	-0.75
O=C(Nc1ccc(F)cc1)N1CC(=O)N2[C@H](CO)[C@@H](c3ccc(-c4ccc(F)cc4)cc3)[C@H]2C1	1.4
C[C@H]1CN([C@@H](C)CO)C(=O)c2c(c3ccccc3n2C)-c2ccccc2CO[C@@H]1CN(C)C(=O)Nc1ccc2c(c1)OCO2	0.08
N#C[C@@H]1[C@@H](c2ccc(-c3ccccc3F)cc2)[C@H](CO)N1C(=O)C1CCC1	2.1
COc1ccccc1-c1ccccc1[C@@H]1[C@@H](CO)N(C(=O)CN(C)C)[C@H]1C#N	0.12
Cn1cnc(S(=O)(=O)N2CCCCN3[C@H](C2)[C@@H](c2ccc(-c4cccc(F)c4)cc2)[C@@H]3CO)c1	0.69
C/C=C/c1ccc([C@@H]2[C@@H](CO)N3C(=O)CN(C(=O)NC4CCCC4)C[C@@H]23)cc1	-3.2*
COc1cc(CN2CC3(CN(C(=O)Nc4c(C)noc4C)C3)c3c([nH]c4cc(OC)ccc34)[C@H]2CO)cc(OC)c1	0.21
COCC(=O)N1[C@H](C#N)[C@@H](c2ccccc2-c2ccccc2F)[C@H]1CO	-0.079
CCCNC(=O)N1C[C@@H](O)COC[C@@H]2O[C@H](CC(=O)OC)CC[C@H]21	1.2
O=C(NC1CCCC1)N1CCCCN2[C@@H](CO)[C@@H](c3ccc(-c4ccncc4)cc3)[C@@H]2C1	4.8
OC[C@H]1[C@@H](c2ccc(-c3ccccc3F)cc2)[C@H]2CN(Cc3cncnc3)CCCCN21	-3.2*
O=C1NCCOCc2cn(nn2)CCC[C@@H]1Cc1ccccc1	-0.16
N#C[C@H]1[C@@H](c2ccc(-c3ccccc3F)cc2)[C@H](CO)N1C(=O)C1CC1	-0.079
SMILES	IDE exosite FP
COc1cccc(C#Cc2ccc([C@H]3[C@@H](C#N)N(C(=O)C4CCC4)[C@@H]3CO)cc2)c1	-0.036
COc1ccccc1-c1ccc(C2[C@@H]3CN(Cc4cccc(F)c4)C[C@H]2N3)cc1 (stereo partly specified)	-3.2*
CCC(=O)N1CC(=O)N2[C@H](CO)[C@H](c3ccc(C#CC4CCCC4)cc3)[C@H]2C1	0.15
CNC(=O)C[C@@H]1CC[C@H]2[C@H](COc3ccc(NC(=O)c4ccccc4F)cc3C(=O)N2C)O1	0.09
COc1ccc(-c2ccc([C@@H]3[C@@H](CO)N(C(=O)NC(C)C)[C@H]3C#N)cc2)cc1	0.16
COCC(=O)N1[C@@H]2CN(C)c3ccccc3[C@@H]2[C@@H]1CO	1.9
C/C=C/c1ccc([C@H]2[C@@H](CO)N(Cc3ccc(F)cc3)[C@H]2CNC(C)=O)cc1	4.3
CC(C)C#Cc1ccc([C@@H]2[C@H]3CN(C(=O)c4ccc(F)cc4)CCCCN3[C@H]2CO)cc1	0.4
C[C@@H]1CN([C@H](C)CO)C(=O)c2ccccc2-c2ccccc2CO[C@@H]1CN(C)S(=O)(=O)Cc1ccccc1	1.1
COc1cccc(S(=O)(=O)N2C[C@@H]3N[C@H](C2)C3c2ccc(-c3ccccc3C)cc2)c1 (stereo partly specified)	-9.9*!
CS(=O)(=O)N1[C@@H](C#N)[C@H](c2ccc(C#CC3CCCC3)cc2)[C@@H]1CO	0.41
CCCNC(=O)Nc1ccc2c(c1)OC[C@H](C)N(S(C)(=O)=O)C[C@@H](C)[C@@H](OC)CN(C)C2=O	0.71
C[C@@H]1CN([C@H](C)CO)C(=O)c2cc(C#Cc3ccccc3)cnc2O[C@H]1CN(C)C(=O)c1ccccc1	-2.2
C/C=C/c1ccc([C@@H]2[C@H](C#N)N(C(=O)Cc3ccccn3)[C@H]2CO)cc1	-0.42
